HTT cytoprotect: cytoprotection in Huntington HTT-Q103 PC12 cell model; PC12 HTT-Q103 induced, cytoprotection, ATP luminescence, 40 h; Potency, µM (series often up to 56.4 µM), most hits filed as activators; actives 0.14% (n = 230,000); AID 1471; further: nearly all actives have a fitted effect of over 45% in size
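Readout: ATPlite luminescence (ATP level). Model: stable PC12, inducible Htt exon1 Q103-GFP. Inducer: tebufenozide, 100 nM final. Compounds: dose series. No G418 in medium.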
JMJD2E inh: JMJD2E (human) inhibition. actives 1.6% (n = 230,000). B2RXH2. Potency, µM (highest dose often 57.1 µM), hits mostly inhibitors. JMJD2E catalytic domain, FDH-coupled NADH fluorescence (FDH is formaldehyde dehydrogenase); further: nearly all actives have a fitted effect of over 50% in size
Target sequence (B2RXH2 1-337 limits assumed): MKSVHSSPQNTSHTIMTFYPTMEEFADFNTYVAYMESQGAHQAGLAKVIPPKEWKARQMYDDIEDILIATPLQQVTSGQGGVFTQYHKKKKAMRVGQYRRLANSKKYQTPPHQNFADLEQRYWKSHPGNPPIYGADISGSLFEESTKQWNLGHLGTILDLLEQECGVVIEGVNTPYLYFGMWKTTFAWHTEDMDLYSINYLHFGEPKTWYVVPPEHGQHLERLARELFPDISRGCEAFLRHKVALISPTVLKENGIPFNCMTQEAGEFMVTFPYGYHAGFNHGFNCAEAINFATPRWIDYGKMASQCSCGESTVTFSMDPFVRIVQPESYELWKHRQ
Coupling enz: inhibits coupling enzyme system, counter-screen for aldolase hits; coupling enzyme system counterscreen, AmpLite Red fluorescence; activity change, negative = inhibition, % at 58.2 µM, hits read low; actives 0.67% (n = 290,000); AID 2472; in the data active means activity change below about -30%
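Activity here indicates interference with the coupling reaction, not aldolase inhibition. Compounds at 57.5 uM final met coupling enzymes for 10 min at RT; substrate and AmpLite Red detection followed, with a 525/598 nm fluorescence read after 20 min.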
HTT aggregate: mutant huntingtin aggregation inhibition; AID 1688; PC12 HttQ103-GFP aggregates, Acumen cytometry, 40 h; Potency, µM (doses to about 46.1 µM), most hits filed as inhibitors; actives 1.1% (n = 220,000); further: nearly all actives have a fitted effect of over 60% in size
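Ecdysone-promoter PC12 model expressing HTT exon 1 Q103 fused to GFP, induced by tebufenozide at 100 nM final. Compounds titrated; aggregates sized 1–25 µm scored on a 488 nm laser cytometer.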
TRb SRC2 PPI: TRbeta-SRC2 interaction inhibition; actives 0.065% (n = 280,000); Potency, µM (highest dose often 106 µM), usual class: inhibitors; P10828; TRbeta-SRC2 peptide binding, fluorescence polarization; receptor liganded with 1 µM T3; AID 1469; further: nearly all actives have a fitted effect of over 50% in size
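Assay buffer: 20 mM Tris-HCl, 100 mM NaCl, 10% glycerol, 1 mM EDTA, 0.01% NP-40, 1 mM DTT, 1 uM T3, 5% DMSO; TRb LBD 0.6 uM, Texas Red SRC2 20 nM; FP after 5 hr.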
TexasRed fluor: alters Texas Red total fluorescence, flagging assay interference; Potency, µM (titrated, usually from 106 µM); TRb/SRC2 Texas Red total fluorescence interference; actives 0.29% (n = 280,000); active means well fitted curve in either direction with a large enough effect; inconclusive means small, poorly fitted or top-dose-only effect
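Flags fluorescent or light-absorbing compounds by total fluorescence, S + 2P, at 555 nm excitation and 632 nm emission. Mixture: 20 nM Texas Red SRC2 peptide, 0.6 uM human TRb LBD, 1 uM T3, 5% DMSO; compound exposure 5 h at ambient temperature.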
A number is an active result; . = inactive; ? = inconclusive; / = no result shown; ! = repeats disagree; [ ] = dose if it differs, or a comment. The list is not random: actives were taken first. Their share in the collection is about 2%. Unless noted, the call rests on the fitted dose curve; in most records, active means well fitted curve in the direction sought with a large enough effect; inconclusive means small, poorly fitted or top-dose-only effect, or another doubt; inactive means no such curve, though single readings can be large; an effect the other way counts as inactive or inconclusive.

SMILES	HTT cytoprotect	JMJD2E inh	Coupling enz	HTT aggregate	TRb SRC2 PPI	TexasRed fluor
O=C(Nc1ccc(Oc2ccccc2)cc1)c1ccc(F)c(S(=O)(=O)N2CCN(c3ccccc3F)CC2)c1	/	/	/	/	.	.
COc1ccc2c(c1)NC(C)(C)C=C2C	.	?	-33.1	.	.	.
CCOC(=O)c1c(N)n(-c2ccc(CC)cc2)c2nc3ccccc3nc12	/	/	/	/	.	.
CC(C)(C)CN1CCNC(=O)C1CC(=O)N1CCN(c2ccccc2)CC1 (centres undefined)	.[10 µM]	?	-38	.[9.22 µM]	.	.
CC(C)NC(=O)CSc1nnc(-c2ccc(F)cc2)c2ccccc12	13µM	.	.	.	.	.
COc1ccccc1N1CCN(C(=O)c2oc3ccc(F)cc3c2C)CC1	.[10 µM]	.	.	11µM	.	.
CC1CCCCN1c1ncnc2ccccc12 (centres undefined)	.	.	.	10µM	.	.
O=C(O)c1ccc2c(c1)C(=O)N([C@]1(C(=O)O)CC1c1ccccc1)C2=O (some centres undefined)	/	/	.	/	.	.
Cn1cc([N+](=O)[O-])c(C(=O)N(Cc2ccccc2)Cc2ccccc2)n1	2.5µM	.	.	.	.	.
COc1ccccc1C(=O)n1nc(-c2ccccc2)nc1NCc1ccc(Cl)cc1	/	/	/	/	.	.
CC(=O)c1ccc2cccc3c2c1N=CN3C	.	.	-43	.	.	.
CCNc1nc(NCC)n2c(SCc3nc4ccccc4c(=O)[nH]3)nnc2n1	.[10 µM]	.	.	.	.	.
c1cncc(-c2nnc(-c3cccnc3)nn2)c1	.[10 µM]	?	-40.5	?	.	.
Nc1nonc1C(=O)NCCNCc1ccc(Cl)c(Cl)c1	/	/	/	/	.	.
Cc1ccc(Nc2nc(N)nc(CC#N)n2)cc1	.	.	.	6.31µM	.	.
COC(=O)c1ccc(COc2ccc(/C=C(\C#N)c3nc4ccccc4[nH]3)cc2OC)o1	.	22µM	.	.	.	.
O=C1c2ccccc2-c2onc3c(NCCO)cc(NC4CCCCC4)c1c23	/	/	/	/	?	39.8µM[fluorescent]
O=P1(O)Oc2c(c(-c3ccccc3)cc3ccccc23)-c2c(-c3ccccc3)cc3ccccc3c2O1	.	.	.	/	.	.
COC(=O)C1=C(O)/C(=C\c2cc(C)n(-c3ccccc3C)c2C)N=C1C	.[10 µM]	?	-42	.	.	.
Cc1nc2ccc(C(=O)N/N=C/c3cc([N+](=O)[O-])ccc3O)cc2[nH]1	/	35µM	.	.	.	.
COc1ccc(-c2cc3nc(C)c(CCC(=O)N4CCN(c5ccccc5F)CC4)c(C)n3n2)c(OC)c1	/	/	/	/	.	.
CCc1cc[n+](C2=C([O-])c3ccccc3C(=O)/C2=N\S(=O)(=O)c2cccs2)cc1	/	?	-55	?	.	.
Cc1nc2ccccn2c1C(=O)N=Nc1c(O)n(CCC(C)C)c2ccccc12	.[10 µM]	.	.	35.5µM	.	.
CC1(OC(=O)c2ccc(Cl)nc2)C(=O)C=C2C=C3CCCN3C=C2C1=O (centres undefined)	.[10 µM]	5.6µM	.	.[9.22 µM]	.[11.2 µM]	.[11.2 µM]
COc1ccc(Br)c(OC)c1C(=O)NC(=O)Nc1nc(C)cc(C)n1	.[10 µM]	.	-31	.[9.22 µM]	.	.
SMILES	HTT cytoprotect	JMJD2E inh	Coupling enz	HTT aggregate	TRb SRC2 PPI	TexasRed fluor
O=C(CC(=O)N/N=C\c1c(Cl)cccc1Cl)NCc1ccccc1	.	.	.	.	.	.
C[C@@H]1CNCCN1S(=O)(=O)c1cccc2cnccc12	13µM!	.	.	/	.	.
COc1ccc(/C=N/N2CCN(c3ccccc3OC)CC2)cc1OC	.[10 µM]	.	.	.	.	.
O=C1NCC2=C1C(c1ccccc1)Nc1ccccc1N2 (centres undefined)	.	?	-41	.	.	.
CN(C)Cc1c(-c2ccc(Cl)cc2)nc2ccccn12	.	?	.	0.032µM	.	.
CCOC(=O)c1cc2ccccc2n1CCN(CC)CC	.	?	.	.	.	.
c1ccc2c(c1)CCN2CCN1CCc2ccccc21	.	.	.	.	.	.
COC(=O)c1ccc(NC(=O)CSc2nc3ccc(OC)cc3[nH]2)cc1	/	/	/	/	.	.
CCCCCCCCCCCCCCCCCCN	/	/	/	/	.	.
COc1cccc(-n2nnc3c(=O)n(Cc4c(F)cccc4Cl)cnc32)c1	.[0.074 µM]	.	.	3.2µM	.	.
CCOc1ccc(NC(=O)Cn2sc3nc(C)cc(C)c3c2=O)cc1	.[10 µM]	?	.	.[9.22 µM]	.	.
Cc1ccc2nc(-c3ccc(C)o3)c(Nc3ccc4c(c3)OCCO4)n2c1	/	/	/	/	.	0.0013µM[quencher]
Cc1onc(-c2ccccc2)c1C(=O)NC(=S)NNC(=O)c1ccc(O)cc1	/	.	.	.	.	.
Clc1ccc(/C(Cc2nc3ccccc3[nH]2)=N\Nc2ccccc2)cc1	.[10 µM]	22.4µM	.	.[9.22 µM]	.	.
CCCCCCCCCCCCCCCCN(C)C	/	/	/	/	.	.
COC(=O)c1cc(NS(=O)(=O)c2ccc3c(c2)OCCO3)ccc1Cl	/	/	/	/	.	.
CCCOc1ccc(C(=O)NC(=S)NNC(=O)c2c(-c3ccccc3)noc2C)cc1	.[10 µM]	11µM	.	.[9.22 µM]	.	.
Cc1cc(OCC(=O)Nc2ccc(C(=O)OC3CCCCC3)cc2)ccc1Cl	/	/	/	/	.	.
O=C(CCNNC(=O)c1ccncc1)NCc1ccccc1	.	8.91µM!	.	.	.	.
COc1ccc(/C=C/C(=O)c2ccncc2)c2ccccc12	.[1.9 µM]	.	-43	.	.	.
Cc1ccc2nc(-c3cccc(NS(C)(=O)=O)c3)cc(-c3ccccc3)c2c1	.[10 µM]	.	.	.	.	0.1µM[quencher]
Cc1nc(N2CCCC2)c2c(C(=O)N3CCN(c4ccc(F)cc4)CC3)c(C)oc2n1	/	/	/	/	.	.
CCNC(=S)NNC(=O)c1nn(C)c(C)c1Cl	/	.	.	.	.	.
CCN(CCO)c1nc(SC)nc2c1sc1nc(-c3ccco3)c3c(c12)CCC3	.	3.55µM	.	?	.	.
Cc1nnc2c3ccccc3nc(N3CCN(c4cccc(Cl)c4)CC3)n12	/	/	/	/	.	.
COc1ccccc1NC(=O)Cn1c(SCC(=O)N(C)c2ccccc2)nc2ccccc21	/	/	/	/	.	.
Cc1cn2c(=O)c(S(=O)(=O)NCc3ccc(F)cc3)c(C)nc2s1	/	/	/	/	.	.
CCCCCCCCCCCCCCCCCCOC[C@@H](COP(=O)([O-])OCC[N+](C)(C)C)OC	.[1.9 µM]	/	/	/	/	/
Cc1ccc(N/N=C2\CC(=O)c3ccccc32)cc1Cl	.[10 µM]	22.4µM	.	.[9.22 µM]	.	.

Compound activity as filed in PubChem.
